FH mod: Identification of activators of human fumarate hydratase by quantitative high-throughput screening. FH coupled MDH/diaphorase resazurin fluorescence, 15 min. Potency, µM (doses to about 79.9 µM), for inactives: top-dose activity change, negative = inhibition, usual class: inhibitors. hit rate 0.22% among 54,000; note: potency is the fitted concentration of half-maximal effect; % is set by controls: 0 for no effect and ±100 for the full control effect; the screen sought activators but most active calls are inhibition curves; nearly all actives have a fitted effect of over 45% in size
NTMT1 inhibitor: NTMT1 methyltransferase inhibition; AID 1645870; hit rate 2.5% among 59,000; NTMT1 MTase-Glo SAH luminescence, purified enzyme; Q9BV86; Potency, µM (titrated, usually from 114 µM), for inactives: top-dose activity change, negative = inhibition, most hits filed as inhibitors;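 note: potency is the fitted concentration of half-maximal effect; plate controls were DMSO vehicle for no effect and no enzyme for full effect; nearly all actives have a fitted effect of over 65% in size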
Target sequence (Q9BV86 whole entry, looked up): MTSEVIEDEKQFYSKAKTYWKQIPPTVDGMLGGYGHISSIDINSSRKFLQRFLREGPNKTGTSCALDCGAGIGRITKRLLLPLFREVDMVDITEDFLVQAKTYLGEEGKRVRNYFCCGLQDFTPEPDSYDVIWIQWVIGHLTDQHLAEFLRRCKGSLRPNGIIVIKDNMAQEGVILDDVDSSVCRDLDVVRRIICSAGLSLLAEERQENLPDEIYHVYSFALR
GALC G270D act: enhancers of human galactocerebrosidase G270D mutant activity in cells. P54803. hit rate 0.1% among 45,000. 145M-Twi-hGALC-G270D cells (Twitcher mouse brain line with human GALC G270D), HMU-beta-Gal fluorescence, 48 h. Potency, µM (highest dose often 57.5 µM), hits mostly activators; note: potency is the fitted concentration of half-maximal effect; 0% is about no effect; nearly all actives have a fitted effect of over 65% in size
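Fluorescence readout: HMU-β-gal cleavage by mutant GALC (0.1 mM final, citrate/phosphate pH 5.2 with 1 mg/mL taurocholate), stopped with carbonate/bicarbonate plus Triton X-100. Cells: murine Twitcher 145M-Twi expressing human G270D GALC; qHTS for activators.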
DYRK1A inh-1: human DYRK1A kinase inhibition by ATP depletion readout; hit rate 80% among 100; recombinant DYRK1A, Kinase-Glo ATP depletion luminescence; shares compounds with NTMT1 inhibitor; Potency, µM (highest dose often 76.9 µM), for the others: at the top dose activity change, negative = inhibition, actives largely listed as inhibitors; AID 2705
CLK4 inh-1: confirmation of human CLK4 kinase inhibitors, SAR round 2 | recombinant Clk4, Kinase-Glo ATP luminescence, 4.5 h | Potency, µM (doses to about 76.9 µM), inactives show at the highest dose activity, negative = inhibition, hits mostly inhibitors | hit rate 90% among 90 | shares compounds with NTMT1 inhibitor
CLK4 inh-2: inhibitors of human CLK4 kinase, SAR round 2 | shares compounds with NTMT1 inhibitor | Reaction Biology kinase assay, 10 uM ATP | Potency, µM, actives largely listed as inhibitors | hit rate 100% among 65 | AID 504421; calls by dose curve
DYRK1A inh-2: inhibitors of human DYRK1A kinase | shares compounds with NTMT1 inhibitor | hit rate 90% among 65 | Reaction Biology kinase assay, 10 uM ATP | Potency, µM, hits mostly inhibitors;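 active = compounds that showed inhibition of Dyrk1a and received a fitted potency; inactive = compounds that showed no inhibition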
CLK2 inh: inhibitors of human CLK2 kinase | shares compounds with NTMT1 inhibitor | Reaction Biology kinase assay, 10 uM ATP | Potency, µM, hits mostly inhibitors | hit rate 90% among 65;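 active = compound that inhibits Clk2 kinase in the dose series, with an IC50 potency reported; inactive = no inhibition seen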
CLK3 RBC: blocks human CLK3 kinase activity. hit rate 40% among 65. Potency, µM, usual class: inhibitors. shares compounds with NTMT1 inhibitor. recombinant CLK3 kinase assay, 10 uM ATP. AID 504428;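 active = compounds that inhibited Clk3 enough in the ten-dose series to give a half-maximal potency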
DYRK1B RBC: blocks human DYRK1B kinase activity; hit rate 80% among 65; shares compounds with NTMT1 inhibitor; AID 504429; Potency, µM, actives largely listed as inhibitors; Recombinant Dyrk1b kinase assay, 10 uM ATP;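 active = compounds whose dose response shows an inhibitor phenotype against the kinase Dyrk1b; inactive = compounds showing no inhibitor phenotype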
CLK1 RBC: inhibitors of human CLK1 kinase. shares compounds with NTMT1 inhibitor. recombinant Clk1 kinase assay, 10 uM ATP. Potency, µM, actives largely listed as inhibitors. hit rate 90% among 65. AID 504430;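 active = compounds that block the splicing kinase Clk1 enough to give a fitted half-inhibition concentration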
Target sequence (P49759 whole entry, looked up): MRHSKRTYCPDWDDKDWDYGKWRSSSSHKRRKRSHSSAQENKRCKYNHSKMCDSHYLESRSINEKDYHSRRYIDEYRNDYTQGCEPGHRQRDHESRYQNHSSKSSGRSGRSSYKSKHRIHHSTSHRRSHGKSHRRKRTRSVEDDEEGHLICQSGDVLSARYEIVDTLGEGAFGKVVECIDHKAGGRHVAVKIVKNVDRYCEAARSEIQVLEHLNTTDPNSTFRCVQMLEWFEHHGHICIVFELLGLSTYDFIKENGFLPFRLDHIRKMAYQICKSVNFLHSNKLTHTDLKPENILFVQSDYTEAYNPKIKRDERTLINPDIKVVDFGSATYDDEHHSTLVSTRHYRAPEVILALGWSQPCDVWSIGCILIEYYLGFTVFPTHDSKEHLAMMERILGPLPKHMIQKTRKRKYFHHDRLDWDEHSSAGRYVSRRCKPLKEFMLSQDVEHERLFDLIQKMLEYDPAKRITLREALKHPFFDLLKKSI
Sfp qHTS opt: inhibits purified B. subtilis Sfp PPTase; shares compounds with NTMT1 inhibitor; hit rate 78% among 230; purified Sfp PPTase enzyme activity, qHTS; Potency, µM (doses to about 114 µM), for the others: top-dose activity change, negative = inhibition, usual class: inhibitors
HM489 growth: Sfp PPTase inhibitors: growth inhibition of B. subtilis HM489. B. subtilis HM489 (acpS-) growth, BacTiter-Glo, 5 h. shares compounds with NTMT1 inhibitor. hit rate 50% among 220. AID 540353. Potency, µM (doses to about 114 µM), without a hit: at the top dose activity change, negative = inhibition, hits mostly inhibitors
Sfp gel opt: Sfp PPTase inhibition, gel-based detection. shares compounds with NTMT1 inhibitor. purified Sfp PPTase, gel-based product detection. Potency, µM (series often up to 250 µM), without a hit: at the top dose activity change, negative = inhibition, hits mostly inhibitors. hit rate 54% among 220
Sfp inh gel: confirmation of Bacillus subtilis Sfp PPTase inhibitors; shares compounds with NTMT1 inhibitor; purified Sfp PPTase, gel-based product detection; Potency, µM (titrated, usually from 250 µM), inactives show at the top dose activity change, negative = inhibition, actives largely listed as inhibitors; hit rate 90% among 45
Sfp inh SAR2: Sfp phosphopantetheinyl transferase inhibition, SAR round 2; Potency, µM (highest dose often 57.1 µM), for inactives: top-dose activity change, negative = inhibition, usual class: inhibitors; hit rate 87% among 230; shares compounds with NTMT1 inhibitor; purified Sfp enzyme, PPTase activity, qHTS
hGST ctr: inhibits hGST A1-1 in Sfp inhibitor counter-screen. shares compounds with NTMT1 inhibitor. hGST A1-1 enzyme activity counter-screen, qHTS. Potency, µM (titrated, usually from 114 µM), for the others: at the top dose activity change, negative = inhibition, most hits filed as inhibitors. 55 tested, under 10 active. AID 602391
HSD17B4 counter: counter-screen for HPGD inhibitors: human HSD17B4 inhibition | shares compounds with NTMT1 inhibitor | purified HSD17B4, estradiol/NAD+, NADH fluorescence | Potency, µM (doses to about 57.1 µM), for inactives: at the highest dose activity change, negative = inhibition, usual class: inhibitors | hit rate 10% among 230 | AID 743187
ALDH1A1 inh: inhibits human ALDH1A1, off-target for HPGD inhibitors | shares compounds with NTMT1 inhibitor | hit rate 93% among 230 | recombinant ALDH1A1, NADH fluorescence, propionaldehyde/NAD+ | Potency, µM (series often up to 57.1 µM), for the others: at the top dose activity change, negative = inhibition, hits mostly inhibitors
* hit, by the source's call; i = inactive; ? = inconclusive; . = no result given; [ ] = remark or other dose. This excerpt belongs to a sample that is enriched for hits. Unless noted, calls come from the whole dose curve; as a rule, active = well fitted curve in the direction sought with a large enough effect; inconclusive = small, poorly fitted or top-dose-only effect, or another doubt; inactive = no such curve, though single readings can be large; an effect the other way counts as inactive or inconclusive.

SMILES | FH mod | NTMT1 inhibitor | GALC G270D act | others
CCC(=C(c1ccc(OCCN2CCCC2)cc1)c1ccc(OCCN2CCCC2)cc1)c1ccccc1 | -1% | 0%[57.5 µM] | .
COc1cc(NC(=S)N2CCN(c3cccc(C(F)(F)F)c3)CC2)nc2ccccc12 | . | ? | . | Sfp qHTS opt=1.9µM*;HM489 growth=47µM*;Sfp gel opt=0.79µM*;Sfp inh SAR2=0.65µM*;HSD17B4 counter=-57%;ALDH1A1 inh=5.4µM*
Cc1ccnc(N=C(N)N2CCN(c3cccc(C(F)(F)F)c3)CC2)c1 | . | . | . | Sfp qHTS opt=?;HM489 growth=?;Sfp gel opt=1%;Sfp inh gel=1%;Sfp inh SAR2=36µM*;hGST ctr=?
CC1=C2C(=O)O[C@@H](c3ccoc3)[C@]2(C)CCC1 | 6% | 19%[57.5 µM] | .
COc1ccc(NC(=O)c2c(NC(=O)COc3ccccc3)sc3c2CCCCC3)cc1 | 4% | 4% | i
Cc1ccc(S(=O)(=O)Nc2cc(F)c(F)cc2C(=O)Nc2nc(-c3ccccc3)cs2)cc1 | . | 7% | .
CC(C)(C)OC(=O)N1CCN(c2ccc(NCc3ccc(-c4ccc(C#N)cc4)o3)cc2)CC1 | . | 12% | .
S=C(Nc1cc(Cl)ccn1)N1CCN(c2cccc(Cl)c2Cl)CC1 | . | ? | . | Sfp qHTS opt=4.1µM*;Sfp inh SAR2=16µM*;hGST ctr=-6%;HSD17B4 counter=-13%;ALDH1A1 inh=6.8µM*
Fc1c(-c2ccc3ncnc(NCc4cccs4)c3c2)ccc2c1OCO2 | . | ? | . | DYRK1A inh-1=0.18µM*;CLK4 inh-2=0.13*;DYRK1A inh-2=0.16µM*;CLK2 inh=4.4µM*;CLK3 RBC=9.3µM*;DYRK1B RBC=2.3µM*;CLK1 RBC=0.31µM*
Cc1nc2c3ccccc3nc(NNC(=O)CCC(=O)N3CCN(c4cccc(C(F)(F)F)c4)CC3)n2n1 | 12% | 3% | i
COc1cccc(CNc2ccc(S(=O)(=O)Nc3ccc(C)nc3)cc2)c1O | . | 6% | .
COc1cc(C)[nH]c(=O)c1CN1CCc2c(Cl)cc([C@H](OC)C3COC3)c(Cl)c2C1=O | . | 9% | .
Cc1cc(-c2nnc3n2CCCCC3)c(C)n1-c1cccc(C(F)(F)F)c1 | . | 10% | . | HSD17B4 counter=10%;ALDH1A1 inh=?
Cc1cc(C)nc(NC(=S)N2CCN(c3ccc4cn(C)nc4c3)CC2)c1 | . | ? | . | Sfp qHTS opt=13µM*;HM489 growth=12%;Sfp gel opt=-68%;Sfp inh SAR2=11µM*;HSD17B4 counter=?;ALDH1A1 inh=22µM*
Cc1nnc(-c2sc(NC(=O)[C@H](C(C)C)n3c(=O)[nH]c4ccccc4c3=O)nc2C)o1 | ? | -4%[57.5 µM] | .
CCOc1ccc(CCNC(=O)c2ccc3[nH]c(C)c(C)c3c2)cc1 | ? | -21% | i
COc1ccc([C@@H](O)[C@@H](C)Oc2ccc([C@H]3O[C@H](c4ccc(O[C@H](C)[C@H](O)c5ccc(OC)c(OC)c5)c(OC)c4)[C@H](C)[C@H]3C)cc2OC)cc1OC | . | 10% | .
CN(Cc1nccs1)c1ncnc2ccc(-c3ccc4c(c3)OCO4)cc12 | 3% | 7.1µM* | . | DYRK1A inh-1=0.065µM*;CLK4 inh-2=0.02*;DYRK1A inh-2=0.051µM*;CLK2 inh=0.59µM*;CLK3 RBC=4.7µM*;DYRK1B RBC=0.18µM*;CLK1 RBC=0.028µM*
Fc1ccc(CNc2ncnc3ccc(F)cc23)cc1 | 1% | -1%[57.5 µM] | .
C=C(C)[C@@H]1CC=C(COC(=O)NC(=O)c2ncn3c(=O)n(C)nnc23)CC1 | 26% | -3%[57.5 µM] | .
Cc1ccc2nc(-c3ccc(NC(=O)c4ccc(S(C)(=O)=O)cc4)cc3)sc2c1 | 8% | 0% | i
O=C(O)c1ccc(-c2ccc3ncnc(NCc4nccs4)c3c2)o1 | . | 0%[57.5 µM] | . | CLK4 inh-1=0.92µM*;CLK4 inh-2=1.9*;DYRK1A inh-2=41µM*;CLK2 inh=27µM*;CLK3 RBC=i;DYRK1B RBC=18µM*;CLK1 RBC=39µM*
c1csc(CNc2ncnc3ccc(-c4ccc5c(c4)OCCO5)cc23)c1 | . | ? | . | DYRK1A inh-1=0.37µM*
